High-throughput results: PubChem BioAssay, National Center for Advancing Translational Sciences (NCATS)
Most compounds without a hit are left out; they make up all but 2.4% or so of the library.
D2 PAM-1: Beta-Arrestin HTS for Positive Allosteric Modulators of the Human D2 Dopamine Receptor: Potentiators; DiscoveRx D2 beta-arrestin cells, luminescence, 90 min; 100% = 57 uM dopamine signal; D(2) dopamine receptor (Homo sapiens), P14416; potentiation, % (concentration not given with the values); 360,000 compounds, 0.23% hits; in the data active = potentiation above about 50%; inconclusive = mostly about 30% to 49%
Target sequence (P14416 whole entry, looked up): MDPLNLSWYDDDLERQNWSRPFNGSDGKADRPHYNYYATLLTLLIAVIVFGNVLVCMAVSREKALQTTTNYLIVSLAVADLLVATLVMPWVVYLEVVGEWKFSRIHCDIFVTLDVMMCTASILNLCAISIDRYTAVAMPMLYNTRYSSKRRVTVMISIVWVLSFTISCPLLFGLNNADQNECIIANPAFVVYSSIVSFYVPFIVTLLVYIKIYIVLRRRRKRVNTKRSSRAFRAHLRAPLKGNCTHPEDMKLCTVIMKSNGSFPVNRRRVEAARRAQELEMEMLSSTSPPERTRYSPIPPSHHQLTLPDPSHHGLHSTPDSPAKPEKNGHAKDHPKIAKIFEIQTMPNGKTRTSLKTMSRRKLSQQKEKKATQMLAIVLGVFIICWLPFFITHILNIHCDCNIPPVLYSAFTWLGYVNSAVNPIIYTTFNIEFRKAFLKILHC
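D2 cells co-treated with compound plus 50 nM dopamine (EC20) for 90 min at 37 deg C to detect potentiation. Beta-arrestin recruitment was read as enzyme-fragment luminescence after 1 h at ambient temperature. Full response was set by 57 uM dopamine.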
D2 antagonist: HTS Assay for Allosteric Antagonists of the Human D2 Dopamine Receptor: Primary Screen for Antagonists | HEK293 TREx D2 cells, calcium flux, dopamine EC80 | 340,000 compounds, 2% hits | AID 485344, 2010 | inhibition, % at 10 µM | D(2) dopamine receptor (Homo sapiens), P14416; in the data active = inhibition above about 30%; inactive = below that, where a call was filed; also: 0% is about no effect
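Tetracycline-induced HEK293 TREx cells expressing D2 receptor forced-coupled to calcium signalling, loaded with no-wash calcium dye. Compounds added and calcium flux read 180 s, then dopamine added at EC80 and read a further 180 s.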
D2 ag-1: HTS Assay for Allosteric Agonists of the Human D2 Dopamine Receptor: Primary Screen for Agonists; activation, % at 2 µM; 340,000 compounds, 0.53% hits; AID 485358, 2010; HEK293 T-REx D2 cells, calcium flux agonist mode;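 active = activation over 3 SD above normal in the single-dose calcium agonist read, cut at about 30% in these data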; also: 0% is about no effect
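Agonism is scored from calcium flux in a force-coupled, inducible HEK293 cell line expressing D2, read kinetically for 180 s after compound addition against dopamine controls.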
D2 PAM-2: HTS Assay for Positive Allosteric Modulators of the Human D2 Dopamine Receptor: Primary Screen for Potentiators; 340,000 compounds, 0.34% hits; D(2) dopamine receptor (Homo sapiens), P14416; potentiation, % at 10 µM; HEK293 T-REx D2, calcium flux, EC20 dopamine potentiation;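 active = potentiation over 3 SD above the plate norm, cut at about 30% in these data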; also: 0% is about no effect
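Calcium flux readout, no-wash dye, 1 read/s. Inducible HEK293 Trex D2 line, overnight 30 C. Compound alone 180 s (agonist flags), then EC20 dopamine, another 180 s to score potentiation.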
D2 ag-2: Beta-Arrestin HTS for Positive Allosteric Modulators of the Human D2 Dopamine Receptor: Agonists | D(2) dopamine receptor (Homo sapiens), P14416 | DiscoveRx PathHunter D2 beta-arrestin, luminescence, 90 min; 100% = 57 uM dopamine signal | activation, % (no concentration beside the values) | 360,000 compounds, 0.084% hits | AID 624465, 2012; in the data active = activation above about 40%; inconclusive = between about 15% and that limit
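DiscoveRx PathHunter D2 beta-arrestin cells (2,100/well) attached overnight, then compound-stimulated 90 min at 37 C in HBSS/10 mM HEPES/0.1% Tween-20 buffer; beta-galactosidase complementation read by luminescence after 1 h at ambient temperature. Dopamine 57 uM final (EC100) as control.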
* = called active by the depositor; u = inconclusive; x = no result shown; ! = not active in a repeat.

SMILES	D2 PAM-1	D2 antagonist	D2 ag-1	D2 PAM-2	D2 ag-2
CCN(CC(=O)Nc1c(F)cccc1F)C(=O)C1COc2ccccc2O1 (stereo unspecified)	0.2	35.7*	0.0	9.4	0.6
NC(=O)C1CCN(C(=O)NC2CC(=O)N(c3ccc4c(c3)OCCO4)C2)CC1 (stereo unspecified)	-31.0	45.6*	0.0	-8.4	-8.8
CCOC(=O)c1sc(-c2ccccc2)nc1C	1.0	0.4	0.5	2.1	0.6
O=c1oc2ccccc2n1CCn1c2ccccc2c2nc3ccccc3nc21	-7.5	4.3	1.1	76.0*	-2.5
CCc1nnc(NC(=O)c2ccc(COc3ccccc3)o2)s1	-3.3	-12.4	-1.0	29.9	-1.6
C#CCSc1nccc(-c2nn(-c3ccc(C)cc3)ccc2=O)n1	-32.1	32.3*	0.5	-18.3	-4.2
CCn1c(SCC(N)=O)nc2ccccc2c1=O	-9.7	37.2*	0.1	2.6	-0.3
S=c1[nH]c(-c2ccccc2)cs1	-16.4	8.3	-0.2	10.6	4.7
COc1cc2c(cc1OC)C(=O)C(Br)CC2 (stereo unspecified)	-6.3	x	x	x	46.2*
Cc1nn(-c2ccccc2)c(C)c1NC(=O)COC(=O)[C@@H](NC(=O)c1ccccc1)C(C)C	6.0	35.9*	-0.6	-5.2	-2.2
CCOC(=O)c1c(C)[nH]c(CCC(=O)Nc2cc(C)ccc2OC)c1C	x	x	-0.4	8.4	x
CCOC(=O)c1c(NC(=O)CSc2ncn[nH]2)sc(C)c1C	6.5	38.1*	0.5	0.8	1.6
COc1cccc(N2CC(NC(=O)CCCc3ccccc3)CC2=O)c1 (stereo unspecified)	x	x	-1.3	2.3	x
COc1ccc(NS(=O)(=O)c2ccc(NC(=O)c3ccccn3)cc2)cc1	-0.4	-0.9	-0.3	73.2*	12.5
Cc1ccc(CNC(=O)CN2C(=O)CCc3cc(S(=O)(=O)N4CCCCC4)ccc32)cc1	x	x	x	4.1	x
O=C(Nc1cccs1)Nc1ccccc1Cl	-5.5	-0.6	0.2	-5.4	-1.1
COc1cc(OC)cc(C(=O)NCC(c2cccs2)S(=O)(=O)c2ccc(F)c(C)c2)c1 (stereo unspecified)	x	x	-2.0	-0.3	x
Cc1ccc(NC(=O)C2CCN(S(=O)(=O)c3ccc4c(c3)NC(=O)C(C)S4)CC2)cc1C (stereo unspecified)	-36.2	57.7*	0.8	-19.7	-0.2
CCC(C)NS(=O)(=O)c1ccc(NC(=O)c2ccc([N+](=O)[O-])cc2Cl)cc1 (stereo unspecified)	-2.6	37.3*	-2.0	4.7	-3.5
O=C(Nc1ccc(Oc2ccccc2)cc1)c1ccc(F)c(S(=O)(=O)N2CCN(c3cccc(Cl)c3)CC2)c1	x	x	0.3	16.4	x
CSc1nsc(SCC(=O)Nc2ccc(OC(C)=O)cc2)n1	0.1	-2.2	-0.9	-2.8	-2.1
CCOC(=O)c1cc(-c2ccc(OC)cc2)n(CCC(=O)NCCN2CCC(C)CC2)c1C	-11.1	66.4*	0.9	-21.0	-2.0
CCCN(CCC)CCCNC(=S)Nc1ccc2nc3n(c(=O)c2c1)CCCCC3	-21.6	-3.0	32.5*	-17.9	2.0
CN1CCc2c(sc(/N=C/c3c[nH]c4ccccc34)c2C(N)=O)C1	-17.0	12.7	1.5	-8.7	-3.9
CN(C)/C=N/c1cc(=O)[nH]c(=O)n1Cc1ccccc1	-23.9	40.1*	0.2	5.5	-1.6
SMILES	D2 PAM-1	D2 antagonist	D2 ag-1	D2 PAM-2	D2 ag-2
CN1CCCC(CC2Oc3ccccc3Sc3ccccc32)C1 (stereo unspecified)	-17.4	95.7*	2.8	-33.2	-6.0
COc1ccccc1N1CCN(C2CCCN(Cc3ccc(Cl)cc3)C2)CC1 (stereo unspecified)	-25.2	37.1*	0.3	-20.9	0.1
CC1=C(C)CC(C(=O)NCCc2ccccc2)C(C(=O)O)C1 (stereo unspecified)	13.9	-1.0	3.1	-7.3	4.2
Cc1nn(C)c(Sc2ccccc2N)c1[N+](=O)[O-]	0.6	-8.8	0.1	1.1	44.5*
CCN1CCC[C@H]1CNC(=O)c1c(O)c(Cl)cc(Cl)c1OC	-27.0	76.0*	-2.3	-27.0	-7.2
Cc1cnn(C(=O)c2cc(-c3ccccc3)nc3ccccc23)c1	-12.6	54.9*	-0.3	-8.3	1.1
O=C(c1cccc(Br)c1)N1CCN(C(=O)c2cccc(Br)c2)CC1	-6.2	4.8	0.1	35.2*	0.4
C=CCn1c(-c2c(C)nc3cc(C)ccn23)n[nH]c1=S	-9.4	35.6*	1.1	-0.6	-3.6
COc1ccc(CCC(=O)Nc2cccc(Cl)c2)cc1	-19.2	-10.6	0.3	-9.0	-2.0
COc1ccccc1CN1CCN(Cc2ccc3ccccc3c2)CC1	-9.9	67.7*	1.1	-28.5	-8.1
COc1ccc(C(=O)c2ccc(N3CCN(C4CC(=O)NC4=O)CC3)cc2)cc1F (stereo unspecified)	14.0	34.0*	-0.1	3.0	-1.2
O=C(CSc1nc2sc3c(c2c(=O)[nH]1)CCCC3)NCCO	-7.9	42.2*	0.1	-7.9	-5.9
O=C(NC(NC(=S)Nc1cccc(Cl)c1)C(Cl)(Cl)Cl)OCc1ccccc1 (stereo unspecified)	-26.0	77.9*	1.8	4.6	1.4
Cc1ccc(NNC(=O)c2cc(C)on2)c(C)c1	-2.1	-7.9	1.1	7.3	2.1
CC(C)Sc1ncc(Cl)c(C(=O)Nc2nc3ccc(S(C)(=O)=O)cc3s2)n1	x	x	-1.2	3.1	x
O=C(c1ccc([N+](=O)[O-])cc1)N1CCN(C(=O)c2cccs2)CC1	-8.3	x	x	-4.9	0.4
Cc1ccc(-c2nnc(N3CCN(C(=O)CSc4ncn[nH]4)CC3)c3ccccc23)cc1	-3.0	46.6*	3.4	x	-0.2
O=C(Nc1ccccc1-c1ccccc1)NC1CC2CCCC(C1)N2Cc1ccc(F)cc1 (stereo unspecified)	-24.6	51.6*	-0.1	-25.0	-1.4
CC(=O)N1C(C)(C)CC(=NOC(=O)c2ccccc2)CC1(C)C	-1.2	-5.4	-0.3	-0.2	10.4
COc1ccc(C(CNC(=O)c2cc3ccccc3o2)N2CCCC2)cc1 (stereo unspecified)	-4.9	79.4*	0.7	-28.9	-0.7
Cc1ccccc1-c1nnc(SCC(=O)Nc2cccnc2Cl)o1	-5.6	x	x	x	0.1
COc1cccc(-c2csc(N3CCN(C(=S)Nc4cccc(C)c4)CC3)n2)c1	-14.8	85.8*	-0.7	14.7	-5.5
COc1ccc(C2(NC(C)=O)CCN(C(=O)c3ccco3)CC2)cc1	-8.1	32.9*	-0.1	9.0	-5.6
CCN(CC)CCOC(=O)c1ccc(NC(=O)CCCN2C(=O)/C(=C\c3cccs3)SC2=S)cc1	-55.9	67.7*	1.0	-27.0	-3.8
Cc1nn(S(=O)(=O)c2ccc(C(C)(C)C)cc2)c(C)c1S(=O)(=O)N1CCC(C)CC1	x	x	-0.5	-10.1	x
COCC(C)NC(=O)CSc1nnc(-c2cccc(S(=O)(=O)N3CCCCC3)c2)o1 (stereo unspecified)	-1.8	-12.0	1.9	3.2	-3.6
